RORg inh – ROR gamma (mouse) transcription inhibition | 5.4% of 310,000 active | Potency, µM (series often up to 53.6 µM), for the others: top-dose activity change, negative = inhibition, actives largely listed as inhibitors | AID 2551 | Drosophila S2 Gal4-RORgamma UAS-luciferase reporter, 20 h | P51450; further: potency means the concentration at half of the fitted maximal effect; on the % scale 0 is the no-effect control and ±100 the full control effect; nearly all actives have a fitted effect of over 60% in size
Target sequence (P51450 whole entry, looked up, the tested form may be a part): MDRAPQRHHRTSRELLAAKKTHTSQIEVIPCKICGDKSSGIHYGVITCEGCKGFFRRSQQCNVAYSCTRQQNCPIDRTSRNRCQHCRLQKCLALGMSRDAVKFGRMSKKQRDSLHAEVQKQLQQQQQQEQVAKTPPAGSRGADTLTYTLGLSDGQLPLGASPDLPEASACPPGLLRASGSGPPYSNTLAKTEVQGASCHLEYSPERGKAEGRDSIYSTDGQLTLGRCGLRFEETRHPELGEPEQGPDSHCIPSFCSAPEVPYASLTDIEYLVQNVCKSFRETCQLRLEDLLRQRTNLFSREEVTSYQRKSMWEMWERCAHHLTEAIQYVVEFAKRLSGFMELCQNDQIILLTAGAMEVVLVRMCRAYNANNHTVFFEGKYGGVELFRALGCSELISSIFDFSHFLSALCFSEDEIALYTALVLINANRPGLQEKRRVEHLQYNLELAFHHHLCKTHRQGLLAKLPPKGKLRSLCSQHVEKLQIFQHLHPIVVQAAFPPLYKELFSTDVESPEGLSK
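Luminescence from a UAS-regulated Photinus luciferase reporter in stably transfected Drosophila Schneider cells is measured; decreased signal marks ROR gamma inhibition. Fusion expression is induced by 700 uM copper sulfate for 20 hr.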
MCF10A rereplic – induces DNA re-replication in MCF 10a normal breast cells | MCF 10A DNA re-replication, Hoechst nuclear intensity, 48 h | Potency, µM (doses to about 46.1 µM), without a hit: at the top dose activity, positive = re-replication, most hits filed as activators | 2.9% of 350,000 active | AID 624296; further: potency means the concentration at half of the fitted maximal effect; % of control where 0% means no effect; nearly all actives have a fitted effect of over 50% in size
Gal4-VP16 FLuc – counter-screen for ROR gamma inhibitors: Gal4-VP16 reporter; 3.5% of 310,000 active; AID 2546; Potency, µM (highest dose often 53.6 µM), without a hit: top-dose activity, negative = inhibition, usual class: inhibitors; Drosophila S2 Gal4-VP16 UAS-luciferase, luminescence, 20 h;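 further: Gal4-VP16 expression switched on by copper sulfate through the metallothionein promoter; potency means the concentration at half of the fitted maximal effect; on the % scale 0 is the no-effect control and ±100 the full control effect; nearly all actives have a fitted effect of over 50% in size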
SW480 rereplic – DNA re-replication induction in SW480 cells | Potency, µM (doses to about 46.1 µM), without a hit: at the highest dose re-replication activation, usual class: activators | SW480 DNA re-replication, Hoechst DNA content imaging, 48 h | 1.8% of 340,000 active; further: potency means the concentration at half of the fitted maximal effect; % of control where 0% means no effect; nearly all actives have a fitted effect of over 55% in size
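Per well, 250 cells were exposed to pinned compound for 48 hr. Nuclear DNA was visualised with Hoechst (40 min, 37 C) and total object intensity recorded by fluorescence scanning.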
IL1B secr inh – blocks inflammasome-driven IL-1 beta release. THP-1 LPS/ATP IL-1B secretion, AlphaLISA, 16 h; active compounds read low. activity change, % at 57.5 µM. 4.7% of 360,000 active; in the data active means activity change below about -50%; inconclusive means mostly about -30% to -49%; further: on the % scale 0 is the no-effect control and ±100 the full control effect
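Secreted IL-1B measured by AlphaLISA bead assay after 16 h compound exposure of THP-1 cells; compounds (final up to 57.5 uM) added 1 h before LPS (250 ng/mL) and ATP (1.25 mM) stimulation; lower signal means less secretion.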
* = called active by the depositor; [ ] = dose if it differs, or a comment. The list is not random: actives were taken first. Their share in the collection is about 11%. Unless noted, the call rests on the fitted dose curve; in most records, active means well fitted curve in the direction sought with a large enough effect; inconclusive means small, poorly fitted or top-dose-only effect, or another doubt; inactive means no such curve, though single readings can be large; an effect the other way counts as inactive or inconclusive.

Results for c1cc2cc(CNc3nc(NCC4CC4)nc4ccsc34)ccc2o1 ?
IL1B secr inh: -78*

How did COc1ccccc1NC(=O)C1=C(C)Nc2ncnn2C1c1ccccc1C (stereo not given) do in these assays?
RORg inh: 18%; MCF10A rereplic: -188%[0.0737 µM]; Gal4-VP16 FLuc: -4%; SW480 rereplic: 4.1µM*; IL1B secr inh: 1

What do the screens show for `Cc1cccc(C)c1OCc1cc(C(=O)N2CCCC2c2nonc2C)no1` (stereo not given)?
RORg inh: 0%; MCF10A rereplic: 8.2µM*; Gal4-VP16 FLuc: 2%; SW480 rereplic: inconclusive; IL1B secr inh: -20

How did COc1ccc(F)cc1-c1cc(C(=O)NCc2ccccc2)[nH]n1 do in these assays?
IL1B secr inh: -67*

Results for CCOC(=O)C(=O)/C(C#N)=C/Nc1ccccc1 ?
RORg inh: 22%; MCF10A rereplic: 1%; Gal4-VP16 FLuc: 1%; SW480 rereplic: -2%; IL1B secr inh: 5

What do the screens show for `COc1ccccc1NC(=O)c1nc[nH]c1C(=O)Nc1ccccc1OC`?
RORg inh: 2µM*; MCF10A rereplic: 7%; Gal4-VP16 FLuc: inconclusive; SW480 rereplic: 7%; IL1B secr inh: 8

What do the screens show for `CC(C)CO/N=C1/C[C@@H](O)[C@@H](O)[C@@H]2[C@@H]3C(=O)N(Cc4ccccc4)C(=O)[C@H]3CC[C@H]12`?
RORg inh: 6%[10 µM]; Gal4-VP16 FLuc: 8%[10 µM]

What do the screens show for `CCCCCn1nnnc1-c1nc2cc(C)c(C)cc2[nH]c1=O`?
IL1B secr inh: 5

What do the screens show for `CN(C)CC/C=C1/c2ccccc2Sc2c(O)cc(Cl)cc21`?
RORg inh: -2%; MCF10A rereplic: 27%; Gal4-VP16 FLuc: -17%; SW480 rereplic: inconclusive; IL1B secr inh: inconclusive

What do the screens show for `COc1ccc(NC(=O)C2(C)CCN2CC2CCCCC2)cc1OC` (stereo not given)?
IL1B secr inh: -12

What do the screens show for `CC1(c2ccc3ccccc3c2)NC(=O)N(CC(=O)N2CCN(c3ccccc3O)CC2)C1=O` (stereo not given)?
RORg inh: inconclusive; MCF10A rereplic: -12%; Gal4-VP16 FLuc: -9%; SW480 rereplic: inconclusive; IL1B secr inh: inactive

What do the screens show for `O=C1c2ccccc2-c2n[nH]c3cccc1c23`?
RORg inh: -21%; MCF10A rereplic: -8%; Gal4-VP16 FLuc: 7%; SW480 rereplic: 18%; IL1B secr inh: -77*

Results for O=C(Nc1nc2ccccc2s1)c1ccc([N+](=O)[O-])o1 ?
RORg inh: -24%; MCF10A rereplic: 21µM*; Gal4-VP16 FLuc: 0%; SW480 rereplic: 16µM*; IL1B secr inh: -68*

How did Cc1ccc2[nH]c(=O)c(CN(Cc3ccccc3)Cc3nnnn3C3CCCC3)cc2c1 do in these assays?
RORg inh: 34%; MCF10A rereplic: 1%; Gal4-VP16 FLuc: 5%; SW480 rereplic: -3%; IL1B secr inh: -72*

Results for Clc1ccc2oc(-c3ccccc3)cc(=NCCCN3CCOCC3)c2c1 ?
RORg inh: -19%; MCF10A rereplic: 8%; Gal4-VP16 FLuc: -3%; SW480 rereplic: 5%; IL1B secr inh: -91*

Results for O=C(NC(=S)Nc1cccnc1Cl)c1ccc(Cl)cc1 ?
RORg inh: 8.9µM*; MCF10A rereplic: 4%; Gal4-VP16 FLuc: inconclusive; SW480 rereplic: -5%; IL1B secr inh: 7

Results for C/C(=N\NC(=O)c1cc(C)nc2ccccc12)c1ccco1 ?
RORg inh: -26%; MCF10A rereplic: 1%; Gal4-VP16 FLuc: 4%; SW480 rereplic: -7%; IL1B secr inh: 18

Results for CCNC(=O)C1(C)CCN(C(=O)c2ccc3snnc3c2)C1 (stereo not given) ?
IL1B secr inh: 22

Results for O=C(COC(=O)CSc1ccc([N+](=O)[O-])cc1)NCCCc1ccccc1 ?
RORg inh: 1%; MCF10A rereplic: 0%; Gal4-VP16 FLuc: 4%; SW480 rereplic: inconclusive; IL1B secr inh: 6

What do the screens show for `O=C1O[C@@H](c2ccccc2)C[C@@H](O)C(=O)CCCCc2ccccc21`?
IL1B secr inh: 18

Results for COC(C(=O)N/N=C(\C)CC(=O)Nc1ccc(N(C)C)cc1)c1ccccc1 (stereo not given) ?
RORg inh: 13µM*; MCF10A rereplic: -10%; Gal4-VP16 FLuc: -30%; SW480 rereplic: 2%; IL1B secr inh: 78

How did C[C@H](O)[C@@H]1C(=O)N2CCc3ccc(-c4ccccc4)cc3[C@@H]2C[C@@H]1N(C)C(=O)c1ccco1 do in these assays?
IL1B secr inh: 9

Results for CCOc1ccc(-c2nc(CSCC(=O)NCc3ccco3)c(C)o2)cc1 ?
RORg inh: -38%; MCF10A rereplic: -3%; Gal4-VP16 FLuc: 25µM*; SW480 rereplic: -3%; IL1B secr inh: inconclusive

Results for Cc1noc(C)c1-c1ccc2ncnc(NCc3ccc4c(c3)OCO4)c2c1 ?
RORg inh: -2%; Gal4-VP16 FLuc: -4%

What do the screens show for `Cc1n[nH]c(=S)n1/N=C/c1ccc(OCc2ccc(Cl)cc2Cl)cc1`?
RORg inh: 18µM*; MCF10A rereplic: 1%; Gal4-VP16 FLuc: 11µM*; SW480 rereplic: -8%; IL1B secr inh: 2

How did CNC(=S)N/N=C/c1cn(CCOc2ccc(OC)cc2)c2ccccc12 do in these assays?
RORg inh: 2.2µM*; MCF10A rereplic: inconclusive; Gal4-VP16 FLuc: 3.2µM*; SW480 rereplic: 6%; IL1B secr inh: -22

Results for COc1cc(NC(=O)C2=C(C)OCCS2)c(Cl)cc1C(=O)NCCN(C)C ?
RORg inh: 7%; MCF10A rereplic: 13%; Gal4-VP16 FLuc: 0%; SW480 rereplic: inconclusive; IL1B secr inh: -83*

What do the screens show for `CCOc1ccc(C(=O)OCC(=O)N2CCOCC2)cc1OCC`?
RORg inh: -34%; MCF10A rereplic: -4%; Gal4-VP16 FLuc: -4%; SW480 rereplic: -29%; IL1B secr inh: -4

How did NS(=O)(=O)c1ccc(N2N=C(c3ccc(Br)cc3)CC2c2ccc(F)cc2)cc1 (stereo not given) do in these assays?
RORg inh: inconclusive; MCF10A rereplic: 1.8µM*; Gal4-VP16 FLuc: inconclusive; SW480 rereplic: inconclusive; IL1B secr inh: -76*

What do the screens show for `CC1(C)Cc2c(cnn2-c2ccc(F)cc2)C(NC(=O)CCN2CCCC2=O)C1` (stereo not given)?
RORg inh: 43%; MCF10A rereplic: inconclusive; Gal4-VP16 FLuc: inconclusive; SW480 rereplic: inconclusive; IL1B secr inh: 34

How did CCOC(=O)c1sc2nc(C)c3c(c2c1N)CC(C)(C)OC3 do in these assays?
RORg inh: -1%; MCF10A rereplic: 22%; Gal4-VP16 FLuc: -4%; SW480 rereplic: -3%; IL1B secr inh: 9
